Screening data deposited in PubChem BioAssay by National Center for Advancing Translational Sciences (NCATS).
SARS PLpro yeast = blocks SARS-CoV papain-like protease in a yeast assay | 330,000 tested, 0.19% active | AID 485353 | Potency, µM (highest dose often 32.9 µM), actives largely listed as activators | S. cerevisiae expressing SARS-CoV PLpro, growth rescue; calls by dose curve; also: nearly all actives have a fitted effect of over 55% in size
Pf growth 48h = P. falciparum growth inhibition at 48 hours (one generation); P. falciparum luciferase growth in erythrocytes, 48 h; Potency, µM (series often up to 28.7 µM), hits mostly inhibitors; 310,000 tested, 5.9% active; AID 504832
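Luminescence readout; reporter = integrated firefly luciferase in P. falciparum. RBC culture at 2% hematocrit, 0.1% parasitemia final, 37 C/5% CO2; decreased signal taken as growth inhibition.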
Cycloheximide cs = counter-screen hit for Shiga toxin inhibitors, cycloheximide. cell reporter, cycloheximide protein synthesis inhibition counterscreen. max response, %. 300,000 tested, 12% active; in the data active = max response mostly above about 13%, no sharp cut-off; inactive = mostly below about 14%; also: read at 38.3 µM for the half of the compounds with a filed dose
Pf growth 96h = inhibits malaria parasite growth, 96 h; P. falciparum luciferase reporter growth, 96 h; Potency, µM (top dose mostly 28.7 µM), most hits filed as inhibitors; 320,000 tested, 6.9% active; AID 504834
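Erythrocytes infected with luciferase-expressing P. falciparum were dispensed at 2% hematocrit and 0.05% parasitemia (final), then incubated with compounds 96 hours at 37 C in 5% CO2. Luminescence after detection reagent addition reported growth.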
Shiga inhibitor = Shiga toxin inhibition. Vero cells, Shiga toxin protein synthesis inhibition reporter. inhibition, % at 38.7 µM. 290,000 tested, 9.2% active; in the data active = inhibition mostly above about 28%, no sharp cut-off; inactive = mostly below about 43%
AMA1 RON2 block = inhibitors of Plasmodium falciparum AMA1-RON2 interaction | AlphaScreen AMA1-biotinylated RON2 peptide binding | Potency, µM (top dose mostly 58.2 µM), hits mostly inhibitors | 360,000 tested, 0.2% active | AID 720542; also: nearly all actives have a fitted effect of over 45% in size
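AMA1 (3D7) with his tag at 25 nM final met compounds first, then biotinylated RON2 peptide at 25 nM; detection used donor plus acceptor beads, 10 µg/mL apiece, read by AlphaScreen after 30 min at room temperature.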
Numbers stand for hits; n = inactive; u = inconclusive; x = no result given; [ ] = dose if it differs, or a comment. Shown are actives, neighbours in structure and some others; about 19% of the full set was active somewhere. Unless noted, calls follow the shape of the dose curve; as a rule, active = well fitted curve in the direction sought with a large enough effect; inconclusive = small, poorly fitted or top-dose-only effect, or another doubt; inactive = no such curve, though single readings can be large; an effect the other way counts as inactive or inconclusive.

SMILES	SARS PLpro yeast	Pf growth 48h	Cycloheximide cs	Pf growth 96h	Shiga inhibitor	AMA1 RON2 block
C[n+]1c(-c2ccccc2)cc2c(=Cc3ccccc3)c3ccccc3n21	x	x	x	x	x	16µM
C/C(=N\Nc1nc(Cl)c(Cl)cc1Cl)c1ccc(S(=O)(=O)NCc2ccco2)cc1	n	n	69	n	122	n
CCc1cccc(NS(=O)(=O)c2ccc(-n3cccn3)cc2)c1	n	n	n	13µM	n	n
CCOC(=O)N/N=C\c1ccc(-c2cc(Cl)ccc2Cl)o1	n	5.22µM	n	n	n	u
Fc1ccccc1OCCSc1ncnc2nc[nH]c12	n	n	35.6	4.65µM	76.5	n
COc1ccc(N(C(=O)Cc2cccs2)C(C(=O)NC2CCCC2)c2ccncc2)cc1 (stereo not drawn)	n	n	n	n	n	n
CC1CC(C)CN(S(=O)(=O)c2ccc(NC(=O)C3CSC4(C)CCC(=O)N34)cc2)C1 (stereo not drawn)	n	u	x	9.3µM	x	n
CC1CN(C(=O)C2(C)CC2(Cl)Cl)CC(C)O1 (stereo not drawn)	n	n	n	u	n	n
O=C(CCCn1c(=O)c2ccccc2n(Cc2ccccc2)c1=O)NCc1ccco1	n	x	n	n	n	n
Cc1cccc(-n2c(C)nc3ccccc3c2=O)n1	n	n	n	5.2µM	n	n
O=C(C1CC1)N(CCN(C(=O)C1CC1)c1ccccc1)c1ccccc1	n	0.0026µM	n	n	n	n
CO[C@H]1C=CO[C@@]2(C)Oc3c(C)c(O)c4c(O)c(c(C=NN5CCN(C)CC5)c(O)c4c3C2=O)NC(=O)C(C)=CC=C[C@H](C)[C@H](O)[C@@H](C)[C@@H](O)[C@@H](C)[C@H](OC(C)=O)[C@@H]1C	n	1.2µM	n	1.2µM	n	u
O=C(CSc1nnc2ccc(-c3ccccn3)nn12)Nc1cccc(F)c1	x	x	x	x	x	n
CCCc1cc(=O)oc2cc(C)cc(OCC(=O)Nc3cccnc3)c12	n	0.147µM	n	0.0928µM	n	n
CNc1ncc(C(=O)c2ccc(F)cc2)s1	n	n	43	n	67	n
N#Cc1nc(Nc2cc(F)cc(F)c2)c2ncn(CC(F)F)c2n1	n	u	x	0.29µM	x	x
CCC(=O)Nc1nc(C)c(-c2csc(Nc3ccc(C(=O)O)cc3)n2)s1	n	n	n	n	n	n
Cc1ccccc1/C=C/c1cccc[n+]1C	n	4.7µM	n	u	n	n
Cc1ccc(C(NC(=O)c2ccccc2)C(Cl)Cl)cc1 (stereo not drawn)	n	u	n	4.1µM	n	n
CCC(=O)N1CCC(c2ccc(OC)cc2)=N1	n	n	36	n	38	n
O=C(COc1ccccc1F)OCC(=O)N1CCc2ccccc21	n	u	x	n	x	n
COc1cccc(-c2ncc3ccccc3c2COC(=O)c2ccco2)c1	n	n	x	n	x	n
CCOC(=O)N1CC=C2C(C#N)=C(N)C(C#N)(C#N)[C@H](c3ccc(OC(C)C)c(OCC)c3)[C@H]2C1	n	5.2µM	n	n	n	n
O=C(CCCN1C(=O)c2cccc3cccc(c23)C1=O)N1CCc2ccccc2C1	n	n	n	n	n	n
N#Cc1cn(CCOc2ccc(F)cc2)c2ccccc12	n	10.4µM	n	n	n	n
SMILES	SARS PLpro yeast	Pf growth 48h	Cycloheximide cs	Pf growth 96h	Shiga inhibitor	AMA1 RON2 block
COc1ccc(C(=O)NNC(=S)NC(=O)C(C)(C)C)cc1	n	u	n	n	n	n
COc1ccc(CCNC(=O)CCCNC(=O)Cn2cnc3sc(C)c(C)c3c2=O)cc1OC	n	n	n	u	n	n
Cc1ccccc1OCCCC(=O)Nc1nccs1	n	x	n	n	n	n
O=C(Nc1ccc(COc2ccccc2)cc1)Oc1ccccc1N1CCOCC1	n	n	17	n	n	n
COc1ccc(Nc2c([N+](=O)[O-])ccc3c2=NC2(CCCCC2)N=3)cc1	n	u	n	n	n	8.9µM
O=C(NCc1ccccn1)c1ccc(COc2ccc(Cl)cc2)o1	n	n	n	u	n	n
O=C(CSc1ncccn1)N/N=C/c1ccc2c(c1)OCO2	n	n	34.2	n	n	n
CCCC(=O)N1CCc2cc(-c3nc(N)sc3C)ccc21	n	n	49.4	n	79.2	n
Cc1ccc(NS(=O)(=O)c2c(C)nc3sccn3c2=O)c(C)c1	n	n	n	u	n	n
COc1ccc(NC(=S)NC2CCCCCC2)c(OC)c1	n	u	n	n	48	n
O=C(NCCSc1c[nH]c2ccccc12)c1ccc2c(c1)OCO2	n	n	n	n	n	n
CCOc1ccc(NC(=O)CSc2ccc(-c3cccnc3)nn2)cc1	n	n	n	5.86µM	n	n
Cn1c(=O)oc2cc(S(=O)(=O)Nc3cccc([N+](=O)[O-])c3)ccc21	n	n	n	n	n	n
O=[N+]([O-])c1cc(S(=O)(=O)C(F)(F)F)ccc1Sc1nc2ccccc2[nH]1	n	14.7µM	n	x	n	u
O=[N+]([O-])c1ccc(-c2cn3c(n2)CCC3)cc1	n	n	57	n	104	n
CCNc1nc(NCC)n2c(SCC(=O)Nc3ccccc3Cl)nnc2n1	n	u	x	u	x	n
CCC(=O)Nc1ccc(C(=O)CSc2nc3ccccc3[nH]2)cc1	n	n	n	n	n	n
CCn1c(NCc2cc(Br)ccc2NS(=O)(=O)c2ccc(C)cc2)nc2ccccc21	n	u	n	4.65µM	n	n
c1ccc2cc(C3OCC4(CCCC4)CO3)ccc2c1	x	x	x	x	x	n
COCCNc1c(-c2ccc(OC)c(OC)c2)nc2ccc(Cl)cn12	n	u	n	n	n	n
CCN(CC)c1ccc(/C=N/NC(=S)NCc2ccco2)cc1	n	u	n	u	n	n[2.32 µM]
Cc1c(C(=O)N2CCCCCC2)oc2ccccc12	n	n	n	x	n	n
Cc1cc(C)nc(Nc2n[nH]c(-c3ccc(N)cc3)n2)n1	n	n	36	x	72	n
COc1ccc(OCC(=O)N2CCc3c([nH]c4ccccc34)C2c2ccccn2)cc1 (stereo not drawn)	n	n	n	u	n	n
COc1ccc(NC(=O)C2CCCCN2N)cc1OC (stereo not drawn)	n	n	n	n	n	n
O=C(Cc1c(F)cccc1Cl)NCC(=O)OCc1ccccc1	n	n	x	n	x	n
COc1ccc(S(=O)(=O)NC(Cc2ccccc2)C(=O)O)cc1 (stereo not drawn)	n	n[0.00184 µM]	n	n	n	n
